# Assay results as given in PubChem BioAssay AID504690 (Sanford-Burnham Center for Chemical Genomics, 2011).
# About 2,700 (0.77%) of roughly 350,000 compounds were called active. The sample holds actives, similar compounds and a random draw of the others, so the mix is not that of the screen.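 The calls were made as follows: active = inhibition reaching at least a set limit at 20 µM in the primary screen (cut at about 59% in these data); inactive = the rest.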
# System: glucose-6-phosphate dehydrogenase-6-phosphogluconolactonase (Plasmodium falciparum 3D7)
# Experiment: PfG6PD enzyme inhibitors, primary screen, biochemical, fluorescence intensity, uHTS (AID 504690);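 also: 0% = DMSO wells with substrate and 100% = DMSO wells lacking glucose-6-phosphate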
# Details: PfGluPho enzyme, NADPH resazurin-diaphorase fluorescence; at 20 µM; hits give high values
row,Structure (SMILES),inhibition
1,CCC1(CC)NC(=O)N(CC(=O)OCC(=O)Nc2ccc(C(F)(F)F)cc2)C1=O,3.64% (inactive)
2,CCc1ccccc1NC(=O)CN(C)C(=O)COc1ccc(C)nc1[N+](=O)[O-],-20.3% (inactive)
3,Cc1cccc(N2CCC(NCc3c(C(=O)N4CCCCC4)nc4c(C)cccn34)CC2)c1,-3.68% (inactive)
4,C[C@@H]1CCCCO[C@H](CN(C)Cc2ccccc2)[C@@H](C)CN([C@H](C)CO)C(=O)c2cc(NS(=O)(=O)c3ccc(Cl)cc3)ccc2O1,36.3% (inactive)
5,O=C(CCc1ccc(O)cc1)NN=Cc1cc(Br)ccc1O,-4.92% (inactive)
6,O=C(NCC1CCCO1)c1cc2c(s1)CCCC2 (stereo not drawn),14% (inactive)
7,CN(CCc1cnn(C)c1)Cc1cn(C)nc1-c1ccccc1F,-8.15% (inactive)
8,O=C(Nc1ccc(S(=O)(=O)Nc2nccs2)cc1)c1cccc(S(=O)(=O)N2CCOCC2)c1,-1.66% (inactive)
9,CCOC(=O)Cn1c2c(c(-c3ccccc3OC)cc1=O)CCCC2,10.3% (inactive)
10,Cc1ccc2c(c1)NCC(C(=O)NC1CCC(C)CC1)O2 (stereo not drawn),18.8% (inactive)
11,C/C=C/c1ccc(OCC(=O)OCC(=O)Nc2c(C)nn(-c3ccccc3)c2C)c(OC)c1,-4.73% (inactive)
12,O=C(Nc1nnc(-c2ccccc2)o1)c1cccc(S(=O)(=O)N2CCOCC2)c1,0.98% (inactive)
13,COc1ccc(NC(=O)c2sc(N3CCOCC3)nc2-c2ccccc2)c(OC)c1,7.35% (inactive)
14,CCC(=C/c1sc2ccc3ccccc3c2[n+]1C)/C=C1\Sc2ccc3ccccc3c2N1C,113% (active)
15,CC(C)(C)NS(=O)(=O)CC12CCC(CC1=O)C2(C)C (stereo not drawn),-13.3% (inactive)
16,Cc1cccc(C(=O)Nc2nnc(S(=O)(=O)N3CCCCCC3)s2)c1,95.7% (active)
17,CN1C2CCC1CC(NC(=O)c1ccc([N+](=O)[O-])cc1)C2 (stereo not drawn),-5.81% (inactive)
18,COc1ccc(NC(=O)COC(=O)C2COc3ccccc3O2)cc1 (stereo not drawn),-2.2% (inactive)
19,COc1cc(OC)c(C(=O)Nc2ccc(N(C)C)cc2)cc1OC,70.5% (active)
20,COc1ccc(-c2nn(-c3ccccc3)cc2C(=O)Nc2nccs2)cc1OC,32.2% (inactive)
21,COC(=O)CCCC1=CC2=CC(=O)C(C)(OC(=O)c3cccs3)C(=O)C2=CN1CC(C)C (stereo not drawn),61.6% (active)
22,O=C1/C(=C\c2cccnc2)CN(Cc2ccccc2)C/C1=C\c1cccnc1,20.5% (inactive)
23,C/C(=N/NC(=O)C1COc2ccccc2O1)c1ccco1 (stereo not drawn),-17.2% (inactive)
